Laboratory results taken from PubChem BioAssay (Tox21).
Values joined by “and” are separate entries in the source; they are usually repeats but may differ in a detail not shown here. Identical values can stand only once. Records with an inconclusive call do not appear. The source holds several records for some structures; these can differ, active in one and inactive in another. Active and inactive are the calls of the source. Unless noted, calls follow the shape of the full dose curve.

Key:
[1] = Nuclear factor erythroid 2-related factor 2/antioxidant responsive element (Nrf2/ARE) small molecule agonists: qHTS cell viability counter screen in human keratinocytes (AID 1919968; active = well fitted curve in the direction sought with a large enough effect in the repeat runs; an effect the other way counts as inactive or inconclusive; also: nearly all actives have a fitted effect of over 55% in size; also: potency is read from the fitted curve at half-maximal effect)
Outline: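 HaCaT ARE reporter line, 1,500 cells/well; 5 h settle, 37 C/5% CO2; cpd in DMSO pinned; 23 h exposure; CellTiter-Fluor, 1 h; fluorescence.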

[2] = target: Gonadotropin-releasing hormone receptor (Homo sapiens) (UniProt P30968); assay: Human gonadotropin-releasing hormone receptor (GnRHR) small molecule agonists, calcium flux assay in GnRHR-HEK293 cells (AID 1920063); also: nearly all actives have a fitted effect of over 35% in size; also: potency is read from the fitted curve at half-maximal effect
Gonadotropin-releasing hormone receptor (Homo sapiens), sequence (P30968 whole entry, looked up): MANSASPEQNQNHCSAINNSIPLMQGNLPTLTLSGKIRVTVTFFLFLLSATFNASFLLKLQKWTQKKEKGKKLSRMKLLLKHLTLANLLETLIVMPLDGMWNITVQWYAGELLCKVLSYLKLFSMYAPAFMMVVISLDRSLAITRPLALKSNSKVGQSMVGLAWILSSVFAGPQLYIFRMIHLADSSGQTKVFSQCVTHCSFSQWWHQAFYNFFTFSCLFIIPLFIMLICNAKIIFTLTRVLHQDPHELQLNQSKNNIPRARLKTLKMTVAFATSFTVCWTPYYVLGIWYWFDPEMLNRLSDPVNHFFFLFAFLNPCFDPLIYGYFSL
Outline: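 GnRHR-HEK293, 1500 cells/well, 18 h 37 C/5% CO2; Ca dye 1 h 37 C; cpd pinned (DMSO), agonist mode; kinetic FL 480/540, 3 min, 1 s reads; 15 conc, n=3.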

[3] = target: KiSS-1 receptor (Homo sapiens) (UniProt Q969F8); assay: Human kisspeptin (KISS1R) small molecule agonists, calcium flux assay in KISS1R-HEK293 cells (AID 1920064; active = well fitted curve in the direction sought with a large enough effect in the repeat runs; an effect the other way counts as inactive or inconclusive)
KiSS-1 receptor (Homo sapiens), sequence (Q969F8 whole entry, looked up): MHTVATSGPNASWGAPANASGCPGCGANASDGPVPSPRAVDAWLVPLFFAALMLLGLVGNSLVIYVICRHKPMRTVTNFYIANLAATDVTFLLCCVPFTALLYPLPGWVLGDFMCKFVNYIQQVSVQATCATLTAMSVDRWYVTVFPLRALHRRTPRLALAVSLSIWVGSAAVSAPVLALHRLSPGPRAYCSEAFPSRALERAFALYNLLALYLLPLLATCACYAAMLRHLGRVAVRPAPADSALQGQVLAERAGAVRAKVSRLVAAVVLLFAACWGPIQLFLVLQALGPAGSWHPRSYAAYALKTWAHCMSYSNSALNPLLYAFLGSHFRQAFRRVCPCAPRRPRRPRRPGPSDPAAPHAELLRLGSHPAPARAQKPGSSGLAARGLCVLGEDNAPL
Outline: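 Stable human KISS1R HEK293 line; 18 h plating, 37 C/5% CO2; calcium dye 1 h 37 C; compound pin transfer; kinetic fluorescence Ex/Em 480/540, 3 min.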

[4] = G protein-coupled receptor (GPCR) small molecule agonists, calcium flux assay: HEK293 wild type cell line counter screen (AID 1920065)
Outline: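 Kinetic fluorescence at Ex/Em 480/540, recorded every second over 3 min, served as the read-out after compound addition. Each compound was tested at 15 concentrations in triplicate on cells pre-loaded with calcium dye for 1 h.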

[5] = p53 small molecule agonists, cell-based qHTS assay with rat liver microsomes: qHTS cell viability counter screen (AID 1963580); also: nearly all actives have a fitted effect of over 45% in size; also: potency is read from the fitted curve at half-maximal effect
Outline: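 Viability is assessed in parallel with the p53 reporter read: HCT-116 p53RE-bla cells receive compounds plus rat microsomes and NADPH (0.5 mg/mL final apiece), incubate 16 h at 37 C, and then CellTiter-Glo luminescence is recorded.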

[6] = p53 small molecule agonists, cell-based qHTS assay: qHTS cell viability counter screen (AID 1963581); also: nearly all actives have a fitted effect of over 45% in size; also: potency is read from the fitted curve at half-maximal effect
Outline: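 HCT-116 p53RE-bla cells, 4,000/well, plated 5 h before compound pin transfer; 16 h at 37 C; bla substrate 2 h RT; then CellTiter-Glo, 30 min RT, luminescence.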

[7] = target: 5-hydroxytryptamine receptor 2A (Homo sapiens) (UniProt P28223); assay: 5-hydroxytryptamine receptor 2A (HTR2A) small molecule agonists, cell-based qHTS assay (AID 1963587); also: nearly all actives have a fitted effect of over 30% in size; also: potency is read from the fitted curve at half-maximal effect
5-hydroxytryptamine receptor 2A (Homo sapiens), sequence (P28223 whole entry, looked up): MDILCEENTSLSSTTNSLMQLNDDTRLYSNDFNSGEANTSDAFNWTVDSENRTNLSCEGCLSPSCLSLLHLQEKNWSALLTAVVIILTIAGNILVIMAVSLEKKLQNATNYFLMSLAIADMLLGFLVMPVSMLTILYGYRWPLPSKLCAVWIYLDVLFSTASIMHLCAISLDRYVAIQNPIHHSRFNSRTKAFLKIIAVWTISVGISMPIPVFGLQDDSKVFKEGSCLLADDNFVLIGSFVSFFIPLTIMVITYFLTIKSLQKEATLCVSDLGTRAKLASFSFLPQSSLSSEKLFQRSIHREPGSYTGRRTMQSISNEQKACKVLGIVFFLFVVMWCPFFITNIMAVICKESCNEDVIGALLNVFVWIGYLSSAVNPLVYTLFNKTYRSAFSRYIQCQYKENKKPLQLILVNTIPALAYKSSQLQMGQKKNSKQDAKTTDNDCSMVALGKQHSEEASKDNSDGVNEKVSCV
Outline: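 CHO cells stably expressing human HTR2A, plated 18 h, loaded with calcium dye 1 h at 37 C. Agonist mode: compounds added and intracellular calcium fluorescence recorded kinetically for 2 min at 1 sec intervals.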

[8] = target: Muscarinic acetylcholine receptor M1 (Homo sapiens) (UniProt P11229); assay: Cholinergic receptor muscarinic 1 (CHRM1) small molecule antagonists, cell-based qHTS assay (AID 1963588); also: nearly all actives have a fitted effect of over 40% in size
Muscarinic acetylcholine receptor M1 (Homo sapiens), sequence (P11229 whole entry, looked up): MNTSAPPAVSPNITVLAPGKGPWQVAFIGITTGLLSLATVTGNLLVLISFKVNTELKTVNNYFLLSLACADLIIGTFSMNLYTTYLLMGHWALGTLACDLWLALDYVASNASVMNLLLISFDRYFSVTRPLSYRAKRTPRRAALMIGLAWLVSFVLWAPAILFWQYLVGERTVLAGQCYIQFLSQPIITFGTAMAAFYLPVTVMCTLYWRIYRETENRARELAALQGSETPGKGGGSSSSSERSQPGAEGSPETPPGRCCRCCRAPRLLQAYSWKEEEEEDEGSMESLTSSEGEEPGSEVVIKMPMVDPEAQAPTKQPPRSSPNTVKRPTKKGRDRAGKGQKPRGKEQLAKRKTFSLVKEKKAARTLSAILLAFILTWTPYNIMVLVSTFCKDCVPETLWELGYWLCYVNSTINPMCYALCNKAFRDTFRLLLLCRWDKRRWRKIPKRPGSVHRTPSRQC
Outline: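 CHRM1-CHO calcium-flux assay, antagonist mode. Cells were seeded 18 h, dye-loaded 1 h at 37 C and given compound for 5 min at RT, then acetylcholine was added at 50nM. FDSS fluorescence was read 3 min; 15 concentrations, three runs.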

[9] = target: Muscarinic acetylcholine receptor M1 (Homo sapiens) (UniProt P11229); assay: Cholinergic receptor muscarinic 1 (CHRM1) small molecule agonists, cell-based qHTS assay (AID 1963589); also: nearly all actives have a fitted effect of over 35% in size; also: potency is read from the fitted curve at half-maximal effect
Outline: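 Human M1 in stable CHO line; 18 h plating, 1 h dye load 37 C; cpd added (agonist mode); Ca2+ fluorescence kinetic read, 1 s intervals; 15 conc, 3 runs.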

[10] = cAMP Responsive Elements (CRE) small molecule antagonists, cell-based qHTS assay (AID 1963591; active = well fitted inhibition curve with a large enough effect in the signal ratio in the repeat runs, not every such curve was filed as active; the % refers to the signal ratio)
Outline: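 Beta-lactamase reporter read by FRET substrate (LiveBLAzer B/G) after 2 h at room temperature. CRE-bla HEK293T cells had received compound plus 0.25 uM (final) NKH477 for 3 h at 37 °C.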

[11] = target: Beta-2 adrenergic receptor (Homo sapiens) (UniProt P07550); assay: Adrenergic beta2 receptor (ADRB2) small molecule antagonists, cell-based qHTS assay (AID 1963592); also: nearly all actives have a fitted effect of over 50% in size; also: potency is read from the fitted curve at half-maximal effect
Beta-2 adrenergic receptor (Homo sapiens), sequence (P07550 whole entry, looked up): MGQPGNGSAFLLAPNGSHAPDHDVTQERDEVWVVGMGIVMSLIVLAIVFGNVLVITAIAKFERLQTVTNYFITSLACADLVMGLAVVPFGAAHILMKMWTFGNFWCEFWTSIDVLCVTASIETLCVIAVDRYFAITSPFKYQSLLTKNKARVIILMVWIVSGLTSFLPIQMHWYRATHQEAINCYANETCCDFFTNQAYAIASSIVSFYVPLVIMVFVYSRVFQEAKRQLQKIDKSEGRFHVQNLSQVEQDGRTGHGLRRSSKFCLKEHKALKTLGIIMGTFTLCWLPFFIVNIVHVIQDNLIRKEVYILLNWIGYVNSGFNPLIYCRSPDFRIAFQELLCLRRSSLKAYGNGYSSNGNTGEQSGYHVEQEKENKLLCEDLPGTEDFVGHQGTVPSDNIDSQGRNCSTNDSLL
Outline: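 Cells (CHO, stable ADRB2 overexpression) incubated 18-20hr at 37C; compounds added from DMSO; agonist mix (1nM isoproterenol, 100uM IBMX, 25uM Ro-20-1724) added; 0.5hr RT; d2-cAMP and anti-cAMP-cryptate added; 1hr RT; 665/615 nm read.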

[12] = target: Beta-2 adrenergic receptor (Homo sapiens) (UniProt P07550); assay: Adrenergic beta2 receptor (ADRB2) small molecule agonists, cell-based qHTS assay (AID 1963593);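 also: CHO cells stably overexpressing human ADRB2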
Outline: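 CHO cells stably over-expressing ADRB2 were plated overnight at 37C, then dosed with compounds plus a stimulation mix containing 100uM IBMX and 25uM Ro-20-1724 for 0.5hr at room temperature. cAMP was measured by HTRF competition, 1hr.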

[13] = target: D(2) dopamine receptor (Homo sapiens) (UniProt P14416); assay: Dopamine D2 receptor (DRD2) small molecule antagonists, cell-based qHTS assay (AID 1963595; active = well fitted inhibition curve with a large enough effect in the signal ratio in the repeat runs, with a control signal flat; the % refers to the signal ratio; also: potency is read from the fitted curve at half-maximal effect)
D(2) dopamine receptor (Homo sapiens), sequence (P14416 whole entry, looked up): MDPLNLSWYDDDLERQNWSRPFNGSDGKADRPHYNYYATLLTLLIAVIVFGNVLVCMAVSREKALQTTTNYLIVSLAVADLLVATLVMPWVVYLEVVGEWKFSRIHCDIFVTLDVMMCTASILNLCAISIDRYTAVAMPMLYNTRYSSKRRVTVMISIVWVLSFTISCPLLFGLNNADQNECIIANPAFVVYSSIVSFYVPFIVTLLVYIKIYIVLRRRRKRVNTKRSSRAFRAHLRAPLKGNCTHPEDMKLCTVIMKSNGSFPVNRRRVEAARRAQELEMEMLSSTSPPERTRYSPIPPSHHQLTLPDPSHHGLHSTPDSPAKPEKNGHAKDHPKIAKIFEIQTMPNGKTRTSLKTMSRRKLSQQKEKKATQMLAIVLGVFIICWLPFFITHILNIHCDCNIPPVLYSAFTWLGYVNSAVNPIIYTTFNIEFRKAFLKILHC
Outline: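 HTRF cAMP read-out at 665 and 620 nm emission (340 nm excitation). Antagonist mode: compounds were tested against 12 nM quinpirole in DRD2-HEK293 cells, with 200 nM NKH477 raising cAMP and 0.1 mM Ro20-1724 blocking its breakdown.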

[14] = p53 small molecule agonists, cell-based qHTS assay with human liver microsomes (AID 1963577);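 also: p53 response element beta-lactamase reporter cells with liver microsomes plus NADPH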
Outline: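 HLM-supplemented p53RE-bla reporter assay: 16 h compound exposure at 37 C, microsomes and NADPH each 0.5 mg/mL final, read by fluorescence intensity.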

[15] = p53 small molecule agonists, cell-based qHTS assay with rat liver microsomes (AID 1963578)
Outline: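 Quantitative HTS of the Tox21 10K library: p53RE-bla cells, rat liver microsomes plus NADPH at 0.5 mg/mL final each, 16 h at 37 C, beta-lactamase fluorescence detection.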

[16] = p53 small molecule agonists, cell-based qHTS assay with human liver microsomes: qHTS cell viability counter screen (AID 1963579); also: nearly all actives have a fitted effect of over 45% in size; also: potency is read from the fitted curve at half-maximal effect
Outline: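 Viability of p53RE-bla cells is measured as CellTiter-Glo luminescence following a 16 h, 37 C incubation with compound, liver microsomes from human donors and NADPH.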

[17] = target: 5-hydroxytryptamine receptor 2A (Homo sapiens) (UniProt P28223); assay: 5-hydroxytryptamine receptor 2A (HTR2A) small molecule antagonists, cell-based qHTS assay (AID 1963586); also: nearly all actives have a fitted effect of over 45% in size
Outline: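 Antagonist-mode intracellular calcium assay: DOI (4 nM) added after 5 min compound pre-incubation at room temperature to dye-loaded HTR2A-CHO cells. Fluorescence followed for 3 min, sampled every second.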

[18] = cAMP Responsive Elements (CRE) small molecule agonists, cell-based qHTS assay (AID 1963590)
Outline: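 HEK 293T CRE-bla, 2,000 cells/well, 18 h preincubation 37 C/5% CO2; cpds (DMSO) pinned, 3 h; LiveBLAzer B/G FRET substrate, 2 h RT.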

[19] = target: D(2) dopamine receptor (Homo sapiens) (UniProt P14416); assay: Dopamine D2 receptor (DRD2) small molecule agonists, cell-based qHTS assay (AID 1963594); also: nearly all actives have a fitted effect of over 35% in size
Outline: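 HEK293 cells stably expressing human DRD2, pre-treated with PDE inhibitor Ro20-1724 (0.1 mM final) and compound 10 min at room temperature, then stimulated with NKH477 (200nM […]) for 30 min. cAMP read by HTRF (665/620 nm).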

[20] = p53 small molecule agonists, cell-based qHTS assay (AID 1963582; active = well fitted activation curve with a large enough effect in the signal ratio in the repeat runs, not every such curve was filed as active; the % refers to the signal ratio)
Outline: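 Reporter line: p53RE-bla. Pre-incubation 5 h, 37 C, 5% CO2; compound (DMSO, pin tool) 16 h, 37 C; B/G FRET substrate 2 h RT; fluorescence intensity read.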
% is scaled to controls: 0 for no effect and ±100 for the full control effect.

[Cl-].[Cl-].[Cl-].[Fe+3]
inactive: Potency [1] | Potency [2] | Potency [3] | Potency [4] | Potency [5] | Potency [6] | Potency [7] | Potency [8] | Potency [9] | Potency [10] | Potency [11] | Potency [12] | Potency [13]

CN=C=S
44 µM (active) and inactive: Potency [7]
inactive: Potency [1] | Potency [2] | Potency [4] | Potency [14] | Potency [15] | Potency [16] | Potency [5] | Potency [17] | Potency [8] | Potency [9] | Potency [18] | Potency [10] | Potency [11] | Potency [19] | Potency [13]

O=c1[nH]c2ccccc2n1C1CCN(CCCC(c2ccc(F)cc2)c2ccc(F)cc2)CC1
28.9 µM (active) and inactive: Potency [16]
40.8 µM (active) and inactive: Potency [5]
active: Potency [1] 27.3 µM and 13.3 µM | Potency [11] 33.5 µM
inactive: Potency [3] | Potency [4] | Potency [14] | Potency [15] | Potency [7] | Potency [8] | Potency [9] | Potency [19]

Cc1cc(Cl)ccc1OC(C)C(=O)O (stereo unspecified)
inactive: Potency [1] | Potency [2] | Potency [4] | Potency [14] | Potency [15] | Potency [16] | Potency [5] | Potency [6] | Potency [17] | Potency [7] | Potency [8] | Potency [9] | Potency [18] | Potency [10] | Potency [11] | Potency [12] | Potency [13]

Nc1ccc(Cc2ccc(N)cc2)cc1
inactive: Potency [1] | Potency [3] | Potency [4] | Potency [14] | Potency [15] | Potency [16] | Potency [5] | Potency [6] | Potency [20] | Potency [18] | Potency [11] | Potency [12] | Potency [19] | Potency [13]

Cc1ccc(N)c(C)c1
inactive: Potency [1] | Potency [3] | Potency [4] | Potency [16] | Potency [5] | Potency [6] | Potency [17] | Potency [7] | Potency [8] | Potency [9] | Potency [18] | Potency [10] | Potency [11] | Potency [19] | Potency [13]

c1ccc2c(c1)-c1cccc3cccc-2c13
inactive: Potency [1] | Potency [2] | Potency [3] | Potency [14] | Potency [16] | Potency [5] | Potency [6] | Potency [20] | Potency [8] | Potency [9] | Potency [18] | Potency [11] | Potency [19] | Potency [13]

O=[N+]([O-])O[C@H]1CO[C@H]2[C@@H]1OC[C@H]2O[N+](=O)[O-]
inactive: Potency [1] | Potency [2] | Potency [3] | Potency [14] | Potency [15] | Potency [16] | Potency [5] | Potency [6] | Potency [20] | Potency [17] | Potency [7] | Potency [8] | Potency [9] | Potency [18] | Potency [10] | Potency [11] | Potency [12] | Potency [19] | Potency [13]

CC(=O)O
inactive: Potency [1] | Potency [2] | Potency [3] | Potency [16] | Potency [5] | Potency [6] | Potency [17] | Potency [7] | Potency [8] | Potency [9] | Potency [18] | Potency [10] | Potency [11] | activation [12] -4.33% [at 8.39 µM] | Potency [19] | Potency [13]

CC(C)(c1ccccc1)c1ccc(O)c(C(C)(C)c2ccccc2)c1
active: Potency [1] 13.6 µM and 30.6 µM | Potency [6] 14.3 µM and 45.8 µM | Potency [13] 54 µM
inactive: Potency [2] | Potency [3] | Potency [15] | Potency [17] | Potency [7] | Potency [8] | Potency [19]

C#CCOC(=O)/C=C(C)/C=C/CC(C)CCCC(C)C (stereo unspecified)
inactive: Potency [2] | Potency [3] | Potency [4] | Potency [14] | Potency [15] | Potency [16] | Potency [5] | Potency [6] | Potency [20] | Potency [17] | Potency [7] | Potency [8] | Potency [9] | Potency [18] | Potency [10] | Potency [11] | Potency [12] | Potency [19]

C=CC(=O)OCC(C)C
inactive: Potency [1] | Potency [2] | Potency [4] | Potency [14] | Potency [15] | Potency [16] | Potency [5] | Potency [6] | Potency [20] | Potency [17] | Potency [7] | Potency [8] | Potency [9] | Potency [18] | Potency [10] | Potency [11] | Potency [19] | Potency [13]

CCCCCCn1cc[n+](C)c1
inactive: Potency [1] | Potency [2] | Potency [3] | Potency [16] | Potency [5] | Potency [6] | Potency [17] | Potency [7] | Potency [8] | Potency [9] | Potency [18] | Potency [10] | Potency [11] | Potency [12] | Potency [19] | Potency [13]

[Cl-].[Cl-].[Hg+2]
inactive: Potency [4] | Potency [17] | Potency [8]
active: Potency [1] 7.66 µM and 3.06 µM | Potency [2] 38.7 µM and 38.9 µM | Potency [16] 5.74 µM and 10.2 µM | Potency [5] 16.2 µM and 4.08 µM | Potency [6] 3.62 µM and 9.13 µM | Potency [7] 54.9 µM | Potency [9] 54.9 µM | Potency [11] 48.3 µM | Potency [13] 1.92 µM

O=S(=O)(O)O
inactive: Potency [1] | Potency [2] | Potency [3] | Potency [4] | Potency [16] | Potency [17] | Potency [7] | Potency [8] | Potency [9] | Potency [18] | Potency [10] | Potency [11] | Potency [12] | Potency [19] | Potency [13]

ClCCOCOCCCl
inactive: Potency [1] | Potency [3] | Potency [4] | Potency [14] | Potency [15] | Potency [16] | Potency [6] | Potency [20] | Potency [17] | Potency [7] | Potency [8] | Potency [9] | Potency [18] | Potency [10] | Potency [11] | Potency [19]
